In PubChem BioAssay AID504832 (National Center for Advancing Translational Sciences (NCATS), 2011) one finds Potency and activity change, negative = inhibition data, which are given here for 107 compounds.

Out of some 310,000 compounds screened, about 18,000 (5.8%) were called active. A call without a number means that no potency is given here. Another 22% or so got no clear call; they are omitted. Many of the other results were omitted from the sample, so actives are more common in it than they were. Unmarked numbers belong to inactive results. Calls follow the shape of the dose curve; as a rule, active = well fitted inhibition curve with a large enough effect; inconclusive = small, poorly fitted or top-dose-only effect, or another doubt; inactive = no such curve, though single readings can be large or run the other way.
Potency is read from the fitted curve at half-maximal effect.

The assay is described as follows: Primary qHTS for delayed death inhibitors of the malarial parasite plastid, 48 hour incubation. Particulars: P. falciparum luciferase growth in erythrocytes; series mostly up to 28.7 µM. The method, boiled down:
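Growth was read as firefly luciferase luminescence after a 48 h, 37 C, 5% CO2 exposure of compounds to reporter-bearing P. falciparum cultures (0.1% parasitemia, 2% hematocrit final) in Albumax-supplemented RPMI 1640.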
For the compound `O=C(CCc1c[nH]c2ccccc12)NCCOc1ccccc1`, the Potency entry is “inactive”.

Consider `N#Cc1cccc(NC(=O)CN2CCCCCC2)c1`, for which the Potency entry was “inactive”.

Regarding `CC(C)(C)OC(=O)N1CCC(NC(=O)c2[nH]cnc2C(=O)N[C@@H](Cc2ccccc2)C(=O)OCc2ccccc2)CC1`, the Potency is 0.928 µM (active).

For `COc1ccc(N2C(=O)c3ccccc3NC2c2ccc(OC)c(CN3CCOCC3)c2)cc1` (configuration not stated), the Potency entry was “inactive”.

Consider `CC(=O)N1CCN(C(=O)c2cccc(S(=O)(=O)Nc3ccc(C)cc3)c2)CC1`, for which the Potency entry was “inactive”.

In the case of `O=C(COC(=O)c1cnc(Cl)c(Cl)c1)NCc1ccco1`, the Potency result was “inactive”.

On to `O=C(NCCS(=O)(=O)N1CCN(c2ccc(F)cc2)CC1)c1ccc2c(c1)OCO2`, for which the Potency result was “inactive”.

For `CC(C)C(=O)Nc1oc(-c2ccccc2)cc1C#N`, the Potency is 1.85 µM (active).

Take `CC(C)Nc1ccc(-n2nc3ccccc3[n+]2[O-])cc1`: the Potency result is “inactive”.

`CCOc1ccccc1Oc1cn[nH]c1-c1ccc(OC)cc1O`: the Potency was 11.7 µM (active).

As to `CCCn1c(=N)n(CC(=O)c2ccc(Cl)c(Cl)c2)c2ccccc21`, the Potency is 7.38 µM (active).

In the case of `CCN(CC)c1ccc(S(=O)(=O)N2CCOCC2)cc1NC(=O)CSc1cccc[n+]1[O-]`, the Potency entry is “inactive”.

As to `Cc1ccc(N(C(=O)c2ccc(CN3CCOCC3)o2)C(C(=O)NCCC(C)C)c2cccs2)c(C)c1` (configuration not stated), the Potency was 10.4 µM (active).

Turning to `COc1ccc(N2CC(NS(=O)(=O)c3ccc4ccccc4c3)CC2=O)cc1` (configuration not stated), the Potency entry is “inactive”.

Take `CCCC[C@H]1COCCS(=O)(=O)N1Cc1cccc(Cl)c1`: the Potency result is “inactive”.

With `NC(=O)c1ccsc1NC(=O)COC(=O)Cc1n[nH]c(=O)c2ccccc12`, the Potency entry is “inactive”.

Turning to `COc1ccccc1C(=O)NCc1nnc(SC(C)C(=O)Nc2nccs2)n1C` (configuration not stated), the Potency entry was “inactive”.

Regarding `COc1cc(C(=O)NCC2(c3ccccc3)CCCC2)ccc1OC(C)C`, the Potency was 14.7 µM (active).

Turning to `CCOc1ccc(C(=O)CCC(=O)NC2=NCCS2)cc1`, the Potency result was “inactive”.

As to `Cc1cc(CNC(=O)c2cccc([N+](=O)[O-])c2)c2ccccc2n1`, the Potency entry was “inactive”.

As to `C=CCn1c(=NC(=O)c2ccc(S(=O)(=O)N3CCCC3)cc2)sc2cc(NC(C)=O)ccc21`, the Potency was 1.85 µM (active).

Consider `Cc1ccc(S(=O)(=O)N2CCCCC2)cc1NC(=O)c1cccnc1`, for which the Potency result was “inactive”.

With `COc1ccc2cc(C(=O)C3CCCN(C(=O)c4sc(C)nc4C)C3)ccc2c1` (configuration not stated), the Potency entry was “inactive”.

As for `CCCc1nn2c(=O)cc(CSCC(=O)Nc3cccc(C)c3)nc2s1`, the Potency entry was “inactive”.

For the compound `O=C(N/N=C/c1cccc(O)c1)c1cc2c(ccc3ccccc32)o1`, the Potency entry was “inactive”.

In the case of `COc1cccc(C(=O)Nc2nnc(S(=O)(=O)N3CCCCC3)s2)c1`, the Potency result is “inactive”.

For the compound `COc1ccc(NS(=O)(=O)c2cccc3nsnc23)cc1Cl`, the Potency result was “inactive”.

As for `Nc1cc(N)nc(SCc2cccc(F)c2)n1`, the Potency entry was “inactive”.

As to `O=C(Cc1ccccc1)NNC(=O)C1CCN(c2ncccn2)CC1`, the Potency entry is “inactive”.

As for `CCOc1ccc(-c2cc(C)[n+](CCN(CC)CC)c(-c3ccc(OCC)cc3)c2)cc1`, the Potency is 0.329 µM (active).

For `CC1(C)Cc2c(sc(NC(=O)C(=O)N3CCOCC3)c2C#N)CO1`, the Potency result was “inactive”.

On to `COc1ccc(NS(=O)(=O)c2ccc(NC(C)=O)cc2)cc1OC`, for which the Potency entry was “inactive”.

With `CCCCN(C(=O)c1ccc(S(=O)(=O)N2CCOCC2)cc1)C1CCS(=O)(=O)C1` (configuration not stated), the Potency result is “inactive”.

Regarding `Cc1ccc(N(C(=O)c2sc(C)nc2C)C(C(=O)NC(C)(C)C)c2ccncc2)cc1` (configuration not stated), the Potency result is “inactive”.

For `CC1CCCN(CC(O)COCc2ccccc2)C1` (configuration not stated), the Potency entry is “inactive”.

Take `O=C(NC1CCCC1)C(c1ccco1)N(C(=O)c1csnn1)c1ccccc1` (configuration not stated): the Potency result is “inactive”.

As to `COc1ccccc1C(=O)COC(=O)CSCC(=O)Nc1cc(C)on1`, the Potency result is “inactive”.

With `CCN(CC)CCn1c2c(c(SCC(=O)Nc3nc4ccccc4s3)nc1=O)CCCC2`, the Potency entry is “inactive”.

Consider `O=C(CNC(=O)c1ccc(F)cc1)c1ccccc1`, for which the Potency result was “inactive”.

Regarding `Cc1c(C)n2c(SCC(=O)NC3CCCC3)nnc2[nH]c1=O`, the Potency result was “inactive”.

With `Cc1ncoc1C(=O)NCCC(c1ccccc1)c1ccccc1`, the Potency result was “inactive”.

For the compound `COc1ccccc1C(=O)Nc1ccc(OCC(=O)N2CCCCC2)cc1`, the Potency entry was “inactive”.

As to `CC(C)C(=O)N1CC(=O)Nc2ccc(F)cc2C1c1ccc(F)cc1` (configuration not stated), the Potency entry is “inactive”.

Consider `CCCc1cc(-c2n[nH]c(=S)n2CC)c2ccccc2n1`, for which the Potency is 1.31 µM (active).

For the compound `FC(F)(F)Oc1ccc(NC(=S)NCc2ccccc2)cc1`, the Potency result is “inactive”.

In the case of `O=C(NCCCN1CCCCC1)C1CC(=O)N(CCc2ccccc2)C1` (configuration not stated), the Potency entry was “inactive”.

For `Cc1cccc(C(=O)Nc2ccc(Oc3cnccn3)cc2)c1`, the Potency entry was “inactive”.

With `COc1ccc2oc(C(=O)OCC(=O)N(CC(C)C)c3c(N)n(Cc4ccccc4)c(=O)[nH]c3=O)c(C)c2c1`, the Potency result is “inactive”.

For `CCOC(=O)c1c(CN2CCOCC2)n(-c2ccccc2)c2ccc(O)cc12`, the Potency is 10.4 µM (active).

Take `Cc1ccc(C)c(NC(=O)CN(C)C(=O)c2ccc3ncsc3c2)c1`: the Potency entry was “inactive”.

With `CSc1ccc(S(=O)(=O)N2CCC(C(=O)NCc3ccncc3)CC2)cc1`, the Potency result was “inactive”.

In the case of `CC[C@H]1CN2CCc3cc(OC)c(OC)cc3[C@@H]2C[C@@H]1C[C@H]1NCCc2cc(OC)c(OC)cc21`, the Potency is 0.0828 µM (active).

As to `O=C(Nc1ccc2c(c1)OCCO2)c1ccc(Cl)c(S(=O)(=O)N2CCCCC2)c1`, the Potency is 6.57 µM (active).

For the compound `Cc1ccsc1C(=O)N[C@@H](C)c1nnc2ccccn12`, the Potency result was “inactive”.

As to `CN(C)c1cc[n+](Cc2ccccc2)cc1`, the Potency is 0.928 µM (active).

`COc1ccc(C2=NOC(Cn3nc(C(=O)NCc4ccc5c(c4)OCO5)cc3-c3ccccc3)C2)cc1` (configuration not stated): the Potency is 9.28 µM (active).

For the compound `COC(=O)CSc1nc2ccccc2c(=O)n1Cc1ccccc1`, the Potency result is “inactive”.

For the compound `CCOc1ccc(/C=C/C(=O)N(CC)CC(=O)NCc2cccs2)cc1OC`, the Potency result was “inactive”.

Consider `Cc1cccc(-c2nnc(SCC(=O)O)n2Cc2ccccc2)c1`, for which the Potency result is “inactive”.

In the case of `CCCCn1c(N)c(N(CCOC)C(=O)c2oc3ccc(OC)cc3c2C)c(=O)[nH]c1=O`, the Potency result was “inactive”.

For the compound `COc1cc(NC(=O)CSc2ccc(-c3cccnc3)nn2)cc(OC)c1`, the Potency result was “inactive”.

Consider `CCC(C)(C)c1ccc(OCC(=O)N(C)C)c(C(C)(C)CC)c1`, for which the Potency was 11.7 µM (active).

For the compound `CN(C)/N=C/c1cn(-c2ccccc2)nc1-c1cccnc1`, the Potency result is “inactive”.

Take `O=C(c1ccc(Cl)s1)N(Cc1nnc(-c2ccccc2Cl)o1)C1CC1`: the Potency result is “inactive”.

Regarding `CN(Cc1ccccc1)S(=O)(=O)c1nnc(NC(=O)c2ccccc2F)s1`, the Potency entry is “inactive”.

For the compound `COc1ccc(Cl)cc1C(=O)OCC(=O)NCc1cccs1`, the Potency result was “inactive”.

On to `CCCCc1nc(NCc2ccccc2)c(C#N)c2c1CCCC2`, for which the Potency is 6.57 µM (active).

Turning to `COc1ccc(CCN(C)C(=O)C23CC4CC(CC(Cl)(C4)C2)C3)cc1OC`, the Potency result was “inactive”.

For the compound `COc1ccccc1-c1nc(SC)n[nH]1`, the Potency result is “inactive”.

Turning to `O=C(Nc1c2c(nn1-c1ccccc1)CS(=O)(=O)C2)C1CCCC1`, the Potency result is “inactive”.

Turning to `O=C(CN1CCOCC1)Nc1cc(Cl)ccc1Cl`, the Potency result is “inactive”.

Regarding `COc1ccccc1OCCCC(=O)Nc1ccc2c(c1)OCCO2`, the Potency result was “inactive”.

In the case of `CN(C)CCCCCN(C)Cc1cc2ccccc2o1`, the Potency is 4.65 µM (active).

As for `Cc1c(-c2nn(C)c(=O)c3ccccc23)oc2ccc(F)cc2c1=O`, the Potency was 2.62 µM (active).

Take `N[C@@H](Cc1ccccc1)C(=O)N1CCOCC1`: the Potency entry was “inactive”.

Turning to `Cc1ccc(-c2nn(-c3ccccc3)cc2CN(Cc2ccccc2)C(=O)CCC(=O)O)o1`, the Potency result was “inactive”.

As to `Cc1ccc(Cc2nnc(SCC(=O)Nc3ccccc3C)[nH]c2=O)cc1`, the Potency entry was “inactive”.

Regarding `Cc1oc(-c2ccccc2F)nc1CS(=O)CC(=O)NCCN1CCCCC1C` (configuration not stated), the Potency result is “inactive”.

On to `Cc1ccc(C)c(OCCC(=O)OCC(=O)N2CCN(c3ccccc3)CC2)c1`, for which the Potency result was “inactive”.

For the compound `CCN(CC)S(=O)(=O)c1ccc2[nH]c(=O)cc(C(=O)N(C)C3CCS(=O)(=O)C3)c2c1` (configuration not stated), the Potency result was “inactive”.

As to `O=C(COC(=O)C1CCN(S(=O)(=O)c2ccc3c(c2)OCCO3)CC1)Nc1ccccc1OC(F)F`, the Potency entry was “inactive”.

`Cc1ccc(N2C(=O)C3N=NN(CC(=O)N4N=C(c5cccc6ccccc56)CC4c4ccccc4)C3C2=O)cc1` (configuration not stated): the Potency is 13.1 µM (active).

Regarding `Cc1cccc(CNS(=O)(=O)c2ccc(-c3cnc(C4CC4)o3)cc2)c1`, the Potency entry was “inactive”.

Take `CN1C(=O)C2(OCCCO2)c2cc(Cl)ccc21`: the Potency result was “inactive”.

For the compound `CCc1ccc(S(=O)(=O)N/N=C\c2ccc([N+](=O)[O-])o2)cc1`, the Potency result is “inactive”.

With `O=C(NCCc1ccc(Cl)cc1Cl)c1cc([N+](=O)[O-])c[nH]c1=O`, the Potency result was “inactive”.

Consider `COc1ccc(C)cc1S(=O)(=O)N(CC(=O)Nc1cccc([N+](=O)[O-])c1)c1ccc(C)cc1`, for which the Potency is 9.28 µM (active).

As to `Cc1ccccc1NC(=O)Cc1nc(COC(=O)c2ccc(C(F)(F)F)cc2)cs1`, the Potency result is “inactive”.

Regarding `Cc1ccc(N(C(=O)CNC(=O)c2ccco2)C(C(=O)NC2CCCC2)c2ccncc2)cc1` (configuration not stated), the Potency entry is “inactive”.

Consider `CCOC(=O)C1CCN(C(=O)Cn2cc(C#N)c3ccccc32)CC1`, for which the Potency result was “inactive”.

Consider `Cc1coc2c1c(C)cc1oc(=O)c(CC(=O)NCC(=O)N[C@H](C(=O)O)C(C)C)c(C)c12`, for which the activity change, negative = inhibition was -9.45% [at 0.00184 µM].

Turning to `COc1ccc(N2CC(C(=O)N[C@@H](C)C(=O)N3CCCCC3)CC2=O)cc1` (some centres not stated), the Potency result was “inactive”.

As for `C/C(CC(=O)NCc1ccc(Cl)cc1)=N\NC(=O)COc1ccc(C)cc1Br`, the Potency result is “inactive”.

Take `O=C(c1c(F)cccc1Cl)N1CCN(c2ccccn2)CC1`: the Potency result was “inactive”.

With `C#CC(CCN1CCCCC1)(OC)c1ccccc1` (configuration not stated), the Potency result is “inactive”.

Regarding `CC(=O)c1ccc(S(=O)(=O)N2CCN(C(=O)/C=C/c3ccc4ccccc4n3)CC2)cc1`, the Potency was 11.7 µM (active).

As to `COc1ccc(Cl)cc1NC(=O)CNc1ccccc1F`, the Potency entry was “inactive”.

Consider `O=C(O)CC(c1ccccc1F)N1Cc2ccccc2C1=O` (configuration not stated), for which the Potency result is “inactive”.

Take `COc1cc(C(=S)N2CCOCC2)ccc1O`: the Potency result was “inactive”.

For `COc1ccc2c(C)cc(SCC(=O)NCC3CCCO3)nc2c1` (configuration not stated), the Potency entry was “inactive”.

Consider `COc1ccc(NC(=O)N2CCC(Cc3ccccc3)CC2)cc1`, for which the Potency result is “inactive”.

As to `CCCC(C)NC(=O)C1CCN(C(=O)C2CC(=O)N(c3ccc(C)cc3)C2)CC1` (configuration not stated), the Potency entry was “inactive”.

As to `CCNC(=S)Nc1ccc(OC(F)(F)F)cc1`, the Potency entry was “inactive”.

Consider `Cn1c(N)cc(-c2ccc(F)cc2)c(C#N)c1=O`, for which the Potency result was “inactive”.

For `O=c1c2ccccc2ccc2ccc(P(=O)(O)O)cc12`, the Potency entry is “inactive”.

In the case of `Cc1cnc(C(=O)Oc2cccc(Cl)c2Cl)cn1`, the Potency entry was “inactive”.

In the case of `CCOCc1nnc(NC(=O)CCS(=O)(=O)Cc2ccccc2)s1`, the Potency result was “inactive”.
